Experimental data published in PubChem BioAssay AID1159580 (chemical genetic matrix, 2015).
Hit rate of the full screen: of about 5,500 compounds, about 2,000 (36%) were called active. Roughly 18% stayed inconclusive and do not appear here. No stated cut-off is given here; in the data, active means normalized growth mostly below about 0.91 (no sharp cut-off); inconclusive means no clear call, values can overlap the other calls; inactive means mostly above about 0.92. This is one part of the list.

Assay: chemical genetic growth profiling, strain panel (AID 1159580);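 further: tested at 20 µM; growth read once vehicle control cultures reached saturation at 30 °C; 1 = growth at the plate median or of vehicle wells; lower values mean less growth of the strain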
Conditions: growth OD
[1] = S. cerevisiae deletion strains, locus YAL013W, strain DEP1, hits give low values
[2] = S. cerevisiae deletion strains, locus YAL040C, strain CLN3, hits give low values
[3] = S. cerevisiae deletion strains, locus YCL061C, strain MRC1 (second series), hits give low values
[4] = S. cerevisiae deletion strains, locus YDR363W, strain ESC2, hits give low values
[5] = S. cerevisiae deletion strains, locus YER002W, strain NOP16, hits give low values
[6] = S. cerevisiae deletion strains, locus YGR229C, strain SMI1, hits give low values
[7] = S. cerevisiae deletion strains, locus YMR307W, strain GAS1, hits give low values
[8] = S. cerevisiae deletion strains, locus YNL153C, strain GIM3, hits give low values
[9] = S. cerevisiae deletion strains, locus YNL175C, strain NOP13, hits give low values
[10] = S. cerevisiae deletion strains, locus YNL197C, strain WHI3, hits give low values
[11] = S. cerevisiae deletion strains, locus YNL224C, strain SQS1, hits give low values
[12] = S. cerevisiae deletion strains, locus YNL322C, strain KRE1, hits give low values
[13] = S. cerevisiae deletion strains, locus YOR083W, strain WHI5 (second series), hits give low values
[14] = S. cerevisiae deletion strains, locus YPL241C, strain CIN2, hits give low values
[15] = S. cerevisiae deletion strains, locus YGR078C, strain PAC10, hits give low values

Measured: normalized growth

NC(Cc1cccc(-c2ccccc2CP(=O)(O)O)c1)C(=O)O (configuration not stated)
inactive: [1] 0.998 | [2] 1 | [3] 1 | [4] 0.983 | [5] 1.02 | [6] 1.01 | [7] 0.989 | S. cerevisiae deletion strains, locus YNL128W, strain TEP1, hits give low values 0.994 | [8] 1.04 | [9] 0.998 | [10] 0.995 | [11] 1 | [12] 1 | [13] 0.989 | [14] 1

C[C@H](Cc1ccccc1)Nc1ncnc2c1ncn2[C@@H]1O[C@H](CO)[C@H](O)C1O (some centres not stated)
inactive: [1] 0.995 | [2] 0.979 | [3] 1.01 | [4] 0.989 | [5] 0.997 | [15] 1 | [6] 1 | [7] 1 | [8] 1.22 | [9] 0.989 | [10] 0.99 | [11] 1 | [12] 0.996 | [13] 0.988

C/C(=N/O)c1sc2nc(C(F)(F)F)nn2c1C
inactive: [1] 0.954 | S. cerevisiae deletion strains, locus YBR229C, strain ROT2, hits give low values 0.957 | S. cerevisiae deletion strains, locus YDL101C, strain DUN1, hits give low values 1.01 | S. cerevisiae deletion strains, locus YDL134C, strain PPH21, hits give low values 0.966 | S. cerevisiae deletion strains, locus YDR150W, strain NUM1, hits give low values 0.975 | S. cerevisiae deletion strains, locus YEL061C, strain CIN8, hits give low values 0.981 | [15] 0.956 | [6] 0.982 | S. cerevisiae deletion strains, locus YHR030C, strain SLT2, hits give low values 0.89 | S. cerevisiae deletion strains, locus YHR087W, strain rtc3, hits give low values 0.961 | S. cerevisiae deletion strains, locus YJL187C, strain SWE1, hits give low values 0.974 | S. cerevisiae deletion strains, locus YJR043C, strain POL32, hits give low values 0.977 | S. cerevisiae deletion strains, locus YJR075W, strain HOC1, hits give low values 0.997 | S. cerevisiae deletion strains, locus YLR039C, strain RIC1, hits give low values 0.795 | S. cerevisiae deletion strains, locus YLR058C, strain SHM2 (second series), hits give low values 0.953 | S. cerevisiae deletion strains, locus YLR085C, strain ARP6, hits give low values 1.05 | S. cerevisiae deletion strains, locus YLR262C, strain YPT6, hits give low values 0.86 | S. cerevisiae deletion strains, locus YML094W, strain GIM5, hits give low values 0.943 | S. cerevisiae deletion strains, locus YMR219W, strain ESC1, hits give low values 0.963 | S. cerevisiae deletion strains, locus YMR263W, strain SAP30, hits give low values 0.964 | [8] 1 | S. cerevisiae deletion strains, locus YNL298W, strain CLA4 (second series), hits give low values 0.99 | [12] 0.962 | S. cerevisiae deletion strains, locus YNR030W, strain Alg12, hits give low values 0.989 | S. cerevisiae deletion strains, locus YPL055C, strain LGE1, hits give low values 0.96 | [14] 1.02 | S. cerevisiae deletion strains, locus YPR135W, strain CTF4, hits give low values 0.851 | S. cerevisiae strains, strain wild type, hits give low values 0.962
